Measured values taken from PubChem BioAssay.
Active and inactive are the calls of the source.

Key:
[1] = optical density shifts of acrAB sulA E. coli – strain DRC41, OD650, 48 h, E. coli filamentation inducer project, primary screen (AID 1152); conditions: higher = more signal, called active from +8 up or from −8 down;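 also: E. coli MC1000 strain DRC41 lacking acrAB efflux pump and sulA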
[2] = probe aLefty1 binding on compound microarray – biochemical, small-molecule microarray, 635/667 nm fluorescence, primary screen (AID 1153); conditions: higher = more signal;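 also: score merges spot fluorescence with signal-to-noise ratio from the scanned slide images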
[3] = plasmodial surface anion channel blockers, osmotic lysis – cell-based, P. falciparum Indochina, OD700, 1 h, primary screen (AID 1154); conditions: P. falciparum Indochina infected RBC osmotic lysis, higher = more signal, called active from +8 up or from −8 down
[4] = plasmodial surface anion channel blockers, osmotic lysis – cell-based, P. falciparum Indochina, OD700, 2 h, primary screen (AID 1155);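 also: lysis reports solute entry through the parasite surface anion channel PSAC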; conditions: P. falciparum Indochina infected erythrocytes, higher = more signal, called active from +8 up or from −8 down
[5] = changes in parasitized red cell lysis, either direction – P. falciparum Indochina, OD700, 3 h, PSAC antagonist project, primary screen (AID 1156); conditions: P. falciparum-infected erythrocytes, osmotic lysis, higher = more signal, called active from +8 up or from −8 down
[6] = plasmodial surface anion channel blockers, osmotic lysis – cell-based, P. falciparum Indochina, OD700, 18 h, primary screen (AID 1157); conditions: P. falciparum Indochina infected erythrocytes, osmotic lysis OD700, 18 h; higher = more signal, called active from +8 up or from −8 down
[7] = S6 kinase pathway phospho-S6 level changes – cell-based, A549, cytoblot, luminescence, serum-stimulated, primary screen (AID 1158); conditions: 5 h, higher = more signal;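 also: serum-stimulated A549 lung adenocarcinoma cells; signal is phosphorylated S6 detected by cytoblot immunostaining with HRP secondary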
[8] = target: NADPH oxidase 2 (Homo sapiens) (UniProt P04839); assay: compounds shifting NOX2 Amplex Red fluorescence – cell-based, HEK293-NOX2, PMA-stimulated, NOX inhibitor project, primary screen (AID 1159); conditions: 45 min, higher = more signal, called active from +8 up or from −8 down; also: test concentration not given here
NADPH oxidase 2 (Homo sapiens), sequence (P04839 whole entry, looked up): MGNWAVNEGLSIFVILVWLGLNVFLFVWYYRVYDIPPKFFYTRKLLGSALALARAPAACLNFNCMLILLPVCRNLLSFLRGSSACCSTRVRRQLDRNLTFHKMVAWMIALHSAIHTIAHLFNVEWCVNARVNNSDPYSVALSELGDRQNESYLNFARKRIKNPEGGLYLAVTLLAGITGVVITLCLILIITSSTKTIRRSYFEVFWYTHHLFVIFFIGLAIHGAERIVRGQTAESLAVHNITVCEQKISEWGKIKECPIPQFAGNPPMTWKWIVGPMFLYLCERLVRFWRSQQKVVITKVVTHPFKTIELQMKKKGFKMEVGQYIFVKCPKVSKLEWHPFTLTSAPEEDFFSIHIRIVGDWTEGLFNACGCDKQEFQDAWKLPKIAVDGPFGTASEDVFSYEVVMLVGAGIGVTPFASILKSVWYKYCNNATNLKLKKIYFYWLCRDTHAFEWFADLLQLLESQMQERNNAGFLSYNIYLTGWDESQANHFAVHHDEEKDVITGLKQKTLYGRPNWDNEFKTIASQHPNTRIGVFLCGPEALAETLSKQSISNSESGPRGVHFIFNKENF

[9] = target: NADPH oxidase 4 (Homo sapiens) (UniProt Q9NPH5); assay: compounds shifting NOX4 Amplex Red fluorescence – cell-based, HEK293-NOX4, tetracycline-induced, NOX inhibitor project, primary screen (AID 1160); conditions: HEK293-NOX4, Amplex Red H2O2 fluorescence, 45 min; higher = more signal, called active from +8 up or from −8 down
NADPH oxidase 4 (Homo sapiens), sequence (Q9NPH5 whole entry, looked up): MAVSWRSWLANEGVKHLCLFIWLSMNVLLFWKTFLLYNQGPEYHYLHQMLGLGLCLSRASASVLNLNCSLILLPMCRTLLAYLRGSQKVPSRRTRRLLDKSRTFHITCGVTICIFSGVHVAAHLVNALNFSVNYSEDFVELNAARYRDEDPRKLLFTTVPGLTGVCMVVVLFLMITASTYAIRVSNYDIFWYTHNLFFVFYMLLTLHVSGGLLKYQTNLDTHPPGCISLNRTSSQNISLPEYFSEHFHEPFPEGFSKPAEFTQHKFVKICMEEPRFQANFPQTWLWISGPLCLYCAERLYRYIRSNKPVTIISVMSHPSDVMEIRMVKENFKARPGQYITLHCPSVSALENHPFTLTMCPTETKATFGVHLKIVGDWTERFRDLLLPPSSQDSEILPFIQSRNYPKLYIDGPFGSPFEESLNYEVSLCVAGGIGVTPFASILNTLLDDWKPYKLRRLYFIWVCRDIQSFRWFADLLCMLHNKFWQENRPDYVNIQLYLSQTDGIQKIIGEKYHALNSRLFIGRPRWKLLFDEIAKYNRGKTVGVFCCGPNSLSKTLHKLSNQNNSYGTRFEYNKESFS

[10] = target: NADPH oxidase 5 (Homo sapiens) (UniProt Q96PH1); assay: compounds shifting NOX5 Amplex Red fluorescence – cell-based, HEK293-NOX5, NOX inhibitor project, primary screen (AID 1161); conditions: HEK293-NOX5, ionomycin, 45 min, higher = more signal
NADPH oxidase 5 (Homo sapiens), sequence (Q96PH1 whole entry, looked up): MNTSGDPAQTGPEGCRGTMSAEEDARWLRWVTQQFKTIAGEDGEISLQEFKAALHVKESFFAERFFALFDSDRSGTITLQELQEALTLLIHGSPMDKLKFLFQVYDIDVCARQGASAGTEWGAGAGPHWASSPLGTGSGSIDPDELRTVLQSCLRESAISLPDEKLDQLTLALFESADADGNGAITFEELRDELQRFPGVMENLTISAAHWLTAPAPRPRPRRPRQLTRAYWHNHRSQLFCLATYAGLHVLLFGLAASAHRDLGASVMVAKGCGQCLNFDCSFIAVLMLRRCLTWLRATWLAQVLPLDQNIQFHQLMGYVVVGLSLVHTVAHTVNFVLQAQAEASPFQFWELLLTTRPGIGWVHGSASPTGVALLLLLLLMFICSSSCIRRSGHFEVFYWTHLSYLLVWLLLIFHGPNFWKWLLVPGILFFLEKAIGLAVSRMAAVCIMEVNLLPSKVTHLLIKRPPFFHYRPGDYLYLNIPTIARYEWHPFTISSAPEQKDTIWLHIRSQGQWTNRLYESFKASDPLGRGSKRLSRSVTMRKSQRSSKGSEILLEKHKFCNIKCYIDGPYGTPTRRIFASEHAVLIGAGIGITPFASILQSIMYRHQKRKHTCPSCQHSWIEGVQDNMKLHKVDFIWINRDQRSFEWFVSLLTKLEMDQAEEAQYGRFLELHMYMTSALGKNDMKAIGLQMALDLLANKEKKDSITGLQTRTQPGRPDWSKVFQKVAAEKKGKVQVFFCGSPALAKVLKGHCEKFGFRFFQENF

Row | Compound | z-score [1] | composite z-score [2] | z-score [3] | z-score [4] | z-score [5] | z-score [6] | z-score [7] | z-score [8] | z-score [9] | z-score [10]
1 | CCc1cccc(NC(=O)O[C@H]2[C@H](OC(=O)Nc3ccccc3-c3ccccc3)[C@H](OC(=O)Nc3ccccc3-c3ccccc3)[C@@H](OC)O[C@@H]2CO)c1 | -1.98 (inactive) | 0.0442 | 3.88 (inactive) | 1.84 (inactive) | 0.17 (inactive) | 1.77 (inactive) | 0.371 | -3.06 (inactive) | -0.477 (inactive) | -1.01
2 | C=CCNC(=O)[C@H]1[C@@H]2C(=O)O[C@@H](c3ccccc3)[C@@H](c3ccccc3)N2[C@@H](c2ccc(OCCO)cc2)[C@]12C(=O)N(C(=O)OCCOC)c1ccc(C#CCNC(N)=O)cc12 | 0.33 (inactive) | 0.298 | 2.53 (inactive) | 0.666 (inactive) | 1.09 (inactive) | 0.83 (inactive) | 0.387 | 1.76 (inactive) | 1.44 (inactive) | 0.12
3 | C=CCNC(=O)[C@@H]1[C@H]2C(=O)O[C@H](c3ccccc3)[C@H](c3ccccc3)N2[C@H](c2ccc(OCCO)cc2)[C@@]12C(=O)N(C(=O)OCCOC)c1ccccc12 | 0.127 (inactive) | 0.258 | 3.15 (inactive) | 1.27 (inactive) | -0.947 (inactive) | 0.442 (inactive) | -0.296 | 0.406 (inactive) | 0.789 (inactive) | -0.0693
4 | CCCCC(=C=CC[C@H](O)c1cccc(OCCO)c1)C[C@H](O)c1cc(Cl)cc(Cl)c1O | 0.513 (inactive) | 0.0999 | 22 (active) | 5.56 (inactive) | 0.718 (inactive) | 1.48 (inactive) | 0.295 | -2.45 (inactive) | -1.46 (inactive) | -2.02
5 | C=C(/C=C\CNS(=O)(=O)c1ccc(C)cc1)[C@H](O)[C@H]1CCCN1S(=O)(=O)c1ccccc1[N+](=O)[O-] | -0.473 (inactive) | -0.0366 | 12.1 (active) | 2.16 (inactive) | 1.03 (inactive) | 0.77 (inactive) | -0.208 | -0.264 (inactive) | -2.04 (inactive) | -1.77
6 | [N-]=[N+]=NCc1ccccc1C[C@]1(C(=O)N2CCCCC2)COC(c2ccc(OCCCO)cc2)=N1 | 2.89 (inactive) | -0.543 | 29.2 (active) | 19.5 (active) | 4.13 (inactive) | 2.11 (inactive) | -0.305 | -1.66 (inactive) | 0.0299 (inactive) | -1.38
7 | CC(C)C(=C=CC[C@H](O)c1cccc(OCCO)c1)C[C@H](O)c1ccccn1 | 1.21 (inactive) | 0.21 | 7.72 (inactive) | 0.631 (inactive) | 1.96 (inactive) | 0.626 (inactive) | 0.468 | -1.57 (inactive) | 0.362 (inactive) | -1.13
